From PubChem BioAssay AID720711 (National Center for Advancing Translational Sciences (NCATS), 2013)
Among all 360,000 compounds or so, about 290 (0.081%) were called active. The call rests on the fitted dose curve; in most records, active means well fitted activation curve with a large enough effect; inconclusive means small, poorly fitted or top-dose-only effect; inactive means no such curve, though single readings can be large or run the other way. The list comes from a sample in which actives are over-represented; it also holds similar structures and randomly drawn compounds.

The compounds below were run against Rap guanine nucleotide exchange factor 4 (Homo sapiens) (UniProt Q8WZA2) (assay: qHTS for Agonist of cAMP-regulated guanine nucleotide exchange factor 4 (EPAC2): primary screen). Conditions: biochemical qHTS; Potency: EPAC2 activation; series mostly up to 154 µM; activation: at the top concentration.
Sequence of Rap guanine nucleotide exchange factor 4 (Homo sapiens) (Q8WZA2 whole entry, looked up): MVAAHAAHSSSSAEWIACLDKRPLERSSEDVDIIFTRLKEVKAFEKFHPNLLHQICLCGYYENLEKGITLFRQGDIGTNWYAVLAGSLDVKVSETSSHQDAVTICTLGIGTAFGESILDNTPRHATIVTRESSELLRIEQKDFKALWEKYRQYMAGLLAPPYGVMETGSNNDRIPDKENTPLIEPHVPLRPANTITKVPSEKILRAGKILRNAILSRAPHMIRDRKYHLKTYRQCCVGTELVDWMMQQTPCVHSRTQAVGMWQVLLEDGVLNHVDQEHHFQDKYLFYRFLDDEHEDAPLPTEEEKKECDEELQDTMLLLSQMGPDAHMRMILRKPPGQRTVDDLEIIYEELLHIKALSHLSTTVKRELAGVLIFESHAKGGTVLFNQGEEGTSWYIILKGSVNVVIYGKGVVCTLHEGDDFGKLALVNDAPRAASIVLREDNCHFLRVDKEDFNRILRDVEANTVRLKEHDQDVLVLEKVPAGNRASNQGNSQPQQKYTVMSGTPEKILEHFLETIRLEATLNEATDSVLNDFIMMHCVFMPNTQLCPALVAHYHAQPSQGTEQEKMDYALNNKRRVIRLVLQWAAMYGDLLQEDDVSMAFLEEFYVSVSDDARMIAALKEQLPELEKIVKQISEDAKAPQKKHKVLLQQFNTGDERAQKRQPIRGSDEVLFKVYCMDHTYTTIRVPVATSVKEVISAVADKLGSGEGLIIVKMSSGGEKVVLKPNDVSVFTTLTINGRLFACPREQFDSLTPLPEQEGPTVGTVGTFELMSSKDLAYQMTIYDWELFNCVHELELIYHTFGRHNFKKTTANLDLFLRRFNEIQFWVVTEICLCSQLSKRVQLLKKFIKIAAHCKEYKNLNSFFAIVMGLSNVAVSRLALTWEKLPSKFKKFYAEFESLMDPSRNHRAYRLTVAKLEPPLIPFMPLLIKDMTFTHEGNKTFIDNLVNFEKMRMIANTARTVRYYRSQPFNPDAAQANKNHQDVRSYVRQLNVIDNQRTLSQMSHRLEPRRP
Description: In multi-cellular eukaryotic organisms, the effects of cAMP are transduced by two ubiquitously-expressed intracellular cAMP receptors, the classic protein kinase A/cAMP-dependent protein kinase (PKA/cAPK) and the more recently discovered exchange protein directly activated by cAMP/cAMP-regulated guanine nucleotide exchange factor (EPAC/cAMP-GEF). Both PKA and EPAC are ubiquitously expressed in all tissues, and an increase in intracellular cAMP levels will lead to the activation of both PKA and EPAC. Therefore, careful dissections of the individual role and relative contribution of EPAC and PKA within the overall cAMP signaling in various model systems are critical for further elucidating the mechanism of cAMP signaling. To date no EPAC-specific antagonists and agonist, as well as isoform-specific agonists have been reported, and developing EPAC-specific pharmacological probes to determine the physiological functions that EPAC play in the overall cAMP-mediated signaling remains a major challenge within the research field. Furthermore, identified regulators of EPAC may lead to new mechanism-based therapeutic strategies specifically targeting the EPAC / cAMP-signaling components as EPAC has been implicated to play important roles in major human pathological conditions such as diabetes, heart disease, and cancer.
This qHTS will be used to screen the Molecular Libraries Small Molecule Repository (MLSMR) as a concentration-titration series using the NCGC unique quantitative screening (qHTS) platform to find activators for EPAC2. In addition, this assay will also be used as a counterscreen for the EPAC1 qHTS. This fluorescent based assay is developed and validated for EPAC2 that measures exchange using EPAC effector Rap1 complex with BODIPY-GDP, a GDP analog with a tethered fluorophores. Activators are identified by monitoring the change in fluorescence signal as the exchanged free BODIPY-GDP has a reduced fluorescence compared to Rap1-bound BODIPY-GDP. […] in signal (activation) is the desired outcome for the EPAC2 agonist while no activity in this assay is desired for the EPAC1 agonist counterscreen.
[1] de Rooij, J., Zwartkruis, F. J., Verheijen, M. H., Cool, R. H., Nijman, S. M., Wittinghofer, A., and Bos, J.L. (1998) Nature 396, 474-477
[2] Kawasaki, H., Springett, G. M., Mochizuki, N., Toki, S., Nakaya, M., Matsuda, M., Housman, D. E., and Graybiel, A. M. (1998) Science 282, 2275-2279
NIH Chemical Genomics Center [NCGC]
NIH Molecular Libraries Probe Centers Network [MLPCN]
Assay Submitter (PI): Xiaodong Cheng, The University of Texas, Medical Branch
Briefly, three uL of reagents (100 nM EPAC2, 250 nM RAP1B-BODIPY-GDP, 50 uM GDP) were dispensed into a 1536-well Greiner black solid-bottom medium binding assay plate. Controls and test compounds (23 nL) were transferred to the plate via a Kalypsys pin tool equipped with a 1536-pin array. The plates were centrifuged at 1,000 rpm for 15 seconds followed by 5 minute incubation at room temperature. The assay plates were read at 5 minute intervals for 30 minutes in the ViewLux plate reader using 480nm excitation and 540nm emission filters. The results were normalized to the agonist positive control of 6.5 mM cAMP.
Further: nearly all actives have a fitted effect of over 50% in size.
Potency means the concentration at half of the fitted maximal effect.

Compound	Potency	activation
CC1C(=O)OC2CCN3CC=C(COC(=O)C(C)(O)C1(C)O)C23 (stereo not given)	–	-2.81% (inactive)
CSC1=NP(=S)(SC)N(C)c2nc3n(c21)CCC3 (stereo not given)	–	9.22% (inactive)
CCc1nc2ccccc2c(=O)n1-c1cccc(OC)c1	–	1.81% (inactive)
COc1cccc(N2C(=O)NC(=O)/C(=C\c3cn(C)c4ccccc34)C2=O)c1	100 µM (active)	–
CC(=O)c1ccc(OC(NC(=O)Cc2ccccc2)C(Cl)(Cl)Cl)cc1 (stereo not given)	–	6.08% (inactive)
